# Results from the supplement of paper PMC4466140.
# Target: CaNbp2
# Assay: SPOT peptide array binding signal intensity (averaged, normalized) (arbitrary units (background-subtracted, floor 0; scale differs between SH3 domains)); higher = stronger binding of the SH3 domain to the peptide
# Protocol: (§1)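 GST-tagged SH3 domains from S. cerevisiae (Sc), A. gossypii (Ag), C. albicans (Ca) and S. pombe (Sp) were incubated at 10 ug/ml overnight at 4 C on cellulose SPOT membranes carrying 292 synthetic 15-mer peptides mined from the S. cerevisiae proteome (cysteines replaced by serines). Binding was detected with anti-GST antibody, HRP secondary and chemiluminescence, quantified with Genespotter, and reported as normalized spot intensities averaged over biological replicates.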
row,Binder,SPOT peptide array binding signal intensity
1,RLPAPPPPPRRGPAP,63.5
2,LSKRLPLRFPEHTSS,63.5

# Target: CaRvs167
# Assay: as above
# Protocol: as §1
row,Binder,SPOT peptide array binding signal intensity
1,RLPAPPPPPRRGPAP,223
2,LSKRLPLRFPEHTSS,15.2

# Target: CaRvs167-3
# Assay: as above
# Protocol: as §1
row,Binder,SPOT peptide array binding signal intensity
1,RLPAPPPPPRRGPAP,9.25
2,LSKRLPLRFPEHTSS,15.8

# Target: CaSho1
# Assay: as above
# Protocol: as §1
row,Binder,SPOT peptide array binding signal intensity
1,RLPAPPPPPRRGPAP,11
2,LSKRLPLRFPEHTSS,212

# Target: CaSla1-D1-D2
# Assay: as above
# Protocol: as §1
row,Binder,SPOT peptide array binding signal intensity
1,RLPAPPPPPRRGPAP,2140
2,LSKRLPLRFPEHTSS,≤ 0

# Target: CaSla1-D3
# Assay: as above
# Protocol: as §1
row,Binder,SPOT peptide array binding signal intensity
1,RLPAPPPPPRRGPAP,20.2
2,LSKRLPLRFPEHTSS,1

# Target: ScAbp1
# Assay: as above
# Protocol: as §1
row,Binder,SPOT peptide array binding signal intensity
1,RLPAPPPPPRRGPAP,53
2,LSKRLPLRFPEHTSS,63.5

# Target: ScBbc1
# Assay: as above
# Protocol: as §1
row,Binder,SPOT peptide array binding signal intensity
1,RLPAPPPPPRRGPAP,198
2,LSKRLPLRFPEHTSS,≤ 0

# Target: ScBem1-D1
# Assay: as above
# Protocol: as §1
row,Binder,SPOT peptide array binding signal intensity
1,RLPAPPPPPRRGPAP,3.5
2,LSKRLPLRFPEHTSS,23.5

# Target: ScBzz1-D1
# Assay: as above
# Protocol: as §1
row,Binder,SPOT peptide array binding signal intensity
1,RLPAPPPPPRRGPAP,222
2,LSKRLPLRFPEHTSS,10.5

# Target: ScBzz1-D2
# Assay: as above
# Protocol: as §1
row,Binder,SPOT peptide array binding signal intensity
1,RLPAPPPPPRRGPAP,47.5
2,LSKRLPLRFPEHTSS,17

# Target: ScCyk3
# Assay: as above
# Protocol: as §1
row,Binder,SPOT peptide array binding signal intensity
1,RLPAPPPPPRRGPAP,5
2,LSKRLPLRFPEHTSS,61

# Target: ScFus1
# Assay: as above
# Protocol: as §1
row,Binder,SPOT peptide array binding signal intensity
1,RLPAPPPPPRRGPAP,≤ 0
2,LSKRLPLRFPEHTSS,81

# Target: ScHof1
# Assay: as above
# Protocol: as §1
row,Binder,SPOT peptide array binding signal intensity
1,RLPAPPPPPRRGPAP,175
2,LSKRLPLRFPEHTSS,4.25

# Target: ScHse1
# Assay: as above
# Protocol: as §1
row,Binder,SPOT peptide array binding signal intensity
1,RLPAPPPPPRRGPAP,173
2,LSKRLPLRFPEHTSS,532

# Target: ScLsb1
# Assay: as above
# Protocol: as §1
row,Binder,SPOT peptide array binding signal intensity
1,RLPAPPPPPRRGPAP,27.2
2,LSKRLPLRFPEHTSS,4

# Target: ScLsb2
# Assay: as above
# Protocol: as §1
row,Binder,SPOT peptide array binding signal intensity
1,RLPAPPPPPRRGPAP,5.5
2,LSKRLPLRFPEHTSS,≤ 0

# Target: ScLsb3
# Assay: as above
# Protocol: as §1
row,Binder,SPOT peptide array binding signal intensity
1,RLPAPPPPPRRGPAP,832
2,LSKRLPLRFPEHTSS,492

# Target: ScLsb4
# Assay: as above
# Protocol: as §1
row,Binder,SPOT peptide array binding signal intensity
1,RLPAPPPPPRRGPAP,413
2,LSKRLPLRFPEHTSS,10.5

# Target: ScMyo3
# Assay: as above
# Protocol: as §1
row,Binder,SPOT peptide array binding signal intensity
1,RLPAPPPPPRRGPAP,881
2,LSKRLPLRFPEHTSS,≤ 0

# Target: ScMyo5
# Assay: as above
# Protocol: as §1
row,Binder,SPOT peptide array binding signal intensity
1,RLPAPPPPPRRGPAP,795
2,LSKRLPLRFPEHTSS,≤ 0

# Target: ScNbp2
# Assay: as above
# Protocol: as §1
row,Binder,SPOT peptide array binding signal intensity
1,RLPAPPPPPRRGPAP,30.5
2,LSKRLPLRFPEHTSS,50

# Target: ScPex13
# Assay: as above
# Protocol: as §1
row,Binder,SPOT peptide array binding signal intensity
1,RLPAPPPPPRRGPAP,502
2,LSKRLPLRFPEHTSS,≤ 0

# Target: ScRvs167
# Assay: as above
# Protocol: as §1
row,Binder,SPOT peptide array binding signal intensity
1,RLPAPPPPPRRGPAP,795
2,LSKRLPLRFPEHTSS,231

# Target: ScSho1
# Assay: as above
# Protocol: as §1
row,Binder,SPOT peptide array binding signal intensity
1,RLPAPPPPPRRGPAP,188
2,LSKRLPLRFPEHTSS,952

# Target: ScSla1-D1-D2
# Assay: as above
# Protocol: as §1
row,Binder,SPOT peptide array binding signal intensity
1,RLPAPPPPPRRGPAP,3480
2,LSKRLPLRFPEHTSS,6

# Target: ScSla1-D3
# Assay: as above
# Protocol: as §1
row,Binder,SPOT peptide array binding signal intensity
1,RLPAPPPPPRRGPAP,3.5
2,LSKRLPLRFPEHTSS,4.75

# Target: SpAbp1-D1
# Assay: as above
# Protocol: as §1
row,Binder,SPOT peptide array binding signal intensity
1,RLPAPPPPPRRGPAP,69
2,LSKRLPLRFPEHTSS,228

# Target: SpBbc1
# Assay: as above
# Protocol: as §1
row,Binder,SPOT peptide array binding signal intensity
1,RLPAPPPPPRRGPAP,20
2,LSKRLPLRFPEHTSS,1.5

# Target: SpBzz1-D1
# Assay: as above
# Protocol: as §1
row,Binder,SPOT peptide array binding signal intensity
1,RLPAPPPPPRRGPAP,4030
2,LSKRLPLRFPEHTSS,132

# Target: SpBzz1-D2
# Assay: as above
# Protocol: as §1
row,Binder,SPOT peptide array binding signal intensity
1,RLPAPPPPPRRGPAP,64.8
2,LSKRLPLRFPEHTSS,≤ 0

# Target: SpCyk3
# Assay: as above
# Protocol: as §1
row,Binder,SPOT peptide array binding signal intensity
1,RLPAPPPPPRRGPAP,57
2,LSKRLPLRFPEHTSS,≤ 0

# Target: SpHof1
# Assay: as above
# Protocol: as §1
row,Binder,SPOT peptide array binding signal intensity
1,RLPAPPPPPRRGPAP,115
2,LSKRLPLRFPEHTSS,86

# Target: SpHof1-2
# Assay: as above
# Protocol: as §1
row,Binder,SPOT peptide array binding signal intensity
1,RLPAPPPPPRRGPAP,166
2,LSKRLPLRFPEHTSS,36.2

# Target: SpHof1-3
# Assay: as above
# Protocol: as §1
row,Binder,SPOT peptide array binding signal intensity
1,RLPAPPPPPRRGPAP,1070
2,LSKRLPLRFPEHTSS,538

# Target: SpHse1
# Assay: as above
# Protocol: as §1
row,Binder,SPOT peptide array binding signal intensity
1,RLPAPPPPPRRGPAP,2.25
2,LSKRLPLRFPEHTSS,403

# Target: SpLsb1
# Assay: as above
# Protocol: as §1
row,Binder,SPOT peptide array binding signal intensity
1,RLPAPPPPPRRGPAP,12.2
2,LSKRLPLRFPEHTSS,4.75

# Target: SpLsb4
# Assay: as above
# Protocol: as §1
row,Binder,SPOT peptide array binding signal intensity
1,RLPAPPPPPRRGPAP,1800
2,LSKRLPLRFPEHTSS,1200

# Target: SpMyo1
# Assay: as above
# Protocol: as §1
row,Binder,SPOT peptide array binding signal intensity
1,RLPAPPPPPRRGPAP,510
2,LSKRLPLRFPEHTSS,3.75

# Target: SpNbp2
# Assay: as above
# Protocol: as §1
row,Binder,SPOT peptide array binding signal intensity
1,RLPAPPPPPRRGPAP,12
2,LSKRLPLRFPEHTSS,32

# Target: SpPex13
# Assay: as above
# Protocol: as §1
row,Binder,SPOT peptide array binding signal intensity
1,RLPAPPPPPRRGPAP,≤ 0
2,LSKRLPLRFPEHTSS,2

# Target: SpRvs167
# Assay: as above
# Protocol: as §1
row,Binder,SPOT peptide array binding signal intensity
1,RLPAPPPPPRRGPAP,1170
2,LSKRLPLRFPEHTSS,143

# Target: SpSla1-D1-D2
# Assay: as above
# Protocol: as §1
row,Binder,SPOT peptide array binding signal intensity
1,RLPAPPPPPRRGPAP,339
2,LSKRLPLRFPEHTSS,≤ 0

# Target: SpSla1-D3
# Assay: as above
# Protocol: as §1
row,Binder,SPOT peptide array binding signal intensity
1,RLPAPPPPPRRGPAP,≤ 0
2,LSKRLPLRFPEHTSS,≤ 0

# Target: AgAbp1
# Assay: as above
# Protocol: as §1
row,Binder,SPOT peptide array binding signal intensity
1,LSKRLPLRFPEHTSS,48

# Target: AgBbc1
# Assay: as above
# Protocol: as §1
row,Binder,SPOT peptide array binding signal intensity
1,LSKRLPLRFPEHTSS,5.5

# Target: AgBem1-D1
# Assay: as above
# Protocol: as §1
row,Binder,SPOT peptide array binding signal intensity
1,LSKRLPLRFPEHTSS,≤ 0

# Target: AgBzz1-D1
# Assay: as above
# Protocol: as §1
row,Binder,SPOT peptide array binding signal intensity
1,LSKRLPLRFPEHTSS,9

# Target: AgBzz1-D2
# Assay: as above
# Protocol: as §1
row,Binder,SPOT peptide array binding signal intensity
1,LSKRLPLRFPEHTSS,17

# Target: AgCyk3
# Assay: as above
# Protocol: as §1
row,Binder,SPOT peptide array binding signal intensity
1,LSKRLPLRFPEHTSS,≤ 0

# Target: AgFus1
# Assay: as above
# Protocol: as §1
row,Binder,SPOT peptide array binding signal intensity
1,LSKRLPLRFPEHTSS,102

# Target: AgHof1
# Assay: as above
# Protocol: as §1
row,Binder,SPOT peptide array binding signal intensity
1,LSKRLPLRFPEHTSS,67.5

# Target: AgHse1
# Assay: as above
# Protocol: as §1
row,Binder,SPOT peptide array binding signal intensity
1,LSKRLPLRFPEHTSS,234

# Target: AgLsb1
# Assay: as above
# Protocol: as §1
row,Binder,SPOT peptide array binding signal intensity
1,LSKRLPLRFPEHTSS,5.5

# Target: AgLsb4
# Assay: as above
# Protocol: as §1
row,Binder,SPOT peptide array binding signal intensity
1,LSKRLPLRFPEHTSS,53.5

# Target: AgMyo5
# Assay: as above
# Protocol: as §1
row,Binder,SPOT peptide array binding signal intensity
1,LSKRLPLRFPEHTSS,≤ 0

# Target: AgNbp2
# Assay: as above
# Protocol: as §1
row,Binder,SPOT peptide array binding signal intensity
1,LSKRLPLRFPEHTSS,10

# Target: AgRvs167
# Assay: as above
# Protocol: as §1
row,Binder,SPOT peptide array binding signal intensity
1,LSKRLPLRFPEHTSS,1.33

# Target: AgSho1
# Assay: as above
# Protocol: as §1
row,Binder,SPOT peptide array binding signal intensity
1,LSKRLPLRFPEHTSS,17

# Target: AgSla1-D1-D2
# Assay: as above
# Protocol: as §1
row,Binder,SPOT peptide array binding signal intensity
1,LSKRLPLRFPEHTSS,2

# Target: AgSla1-D3
# Assay: as above
# Protocol: as §1
row,Binder,SPOT peptide array binding signal intensity
1,LSKRLPLRFPEHTSS,≤ 0

# Target: CaAbp1-D1
# Assay: as above
# Protocol: as §1
row,Binder,SPOT peptide array binding signal intensity
1,LSKRLPLRFPEHTSS,462

# Target: CaAbp1-D2
# Assay: as above
# Protocol: as §1
row,Binder,SPOT peptide array binding signal intensity
1,LSKRLPLRFPEHTSS,220

# Target: CaBbc1
# Assay: as above
# Protocol: as §1
row,Binder,SPOT peptide array binding signal intensity
1,LSKRLPLRFPEHTSS,27.2

# Target: CaBem1-D1
# Assay: as above
# Protocol: as §1
row,Binder,SPOT peptide array binding signal intensity
1,LSKRLPLRFPEHTSS,10

# Target: CaBzz1-D1
# Assay: as above
# Protocol: as §1
row,Binder,SPOT peptide array binding signal intensity
1,LSKRLPLRFPEHTSS,22

# Target: CaBzz1-D2
# Assay: as above
# Protocol: as §1
row,Binder,SPOT peptide array binding signal intensity
1,LSKRLPLRFPEHTSS,60.8

# Target: CaCyk3
# Assay: as above
# Protocol: as §1
row,Binder,SPOT peptide array binding signal intensity
1,LSKRLPLRFPEHTSS,4

# Target: CaFus1
# Assay: as above
# Protocol: as §1
row,Binder,SPOT peptide array binding signal intensity
1,LSKRLPLRFPEHTSS,402

# Target: CaHof1
# Assay: as above
# Protocol: as §1
row,Binder,SPOT peptide array binding signal intensity
1,LSKRLPLRFPEHTSS,0.75

# Target: CaHse1
# Assay: as above
# Protocol: as §1
row,Binder,SPOT peptide array binding signal intensity
1,LSKRLPLRFPEHTSS,81

# Target: CaLsb1
# Assay: as above
# Protocol: as §1
row,Binder,SPOT peptide array binding signal intensity
1,LSKRLPLRFPEHTSS,1

# Target: CaLsb4
# Assay: as above
# Protocol: as §1
row,Binder,SPOT peptide array binding signal intensity
1,LSKRLPLRFPEHTSS,136

# Target: CaMyo5
# Assay: as above
# Protocol: as §1
row,Binder,SPOT peptide array binding signal intensity
1,LSKRLPLRFPEHTSS,≤ 0
